The source made the active and inactive calls. Unless noted, how the calls were made is not given here.
Columns and labels:
[1] = anti-His antibody binders, primary screen, artefact control for SMM control protein annotation, biochemical, small-molecule microarray, 635 nm fluorescence (AID 1128); details: anti-His Alexa647 antibody binding, higher = more signal;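 further: score merges feature fluorescence with signal-to-noise for each printed compound spot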
[2] = test system: Human papillomavirus type 1a E7 protein (residues 1-88); assay: HPV1a E7 small-molecule binders, primary screen, biochemical, small-molecule microarray, residues 1-88, 635 nm (AID 1129); details: small-molecule microarray binding, fluorescence 635 nm; higher = more signal
[3] = molecular target: Focal adhesion kinase 1 (Homo sapiens) (UniProt Q05397); assay: small-molecule microarray binders of FAK, primary screen, biochemical, 635/667 nm fluorescence, BSA, DTT (AID 1130); details: PTK2 binding, 635 nm fluorescence, higher = more signal;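 further: composite of spot emission at 667 nm and signal to noise over triplicate slides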
[4] = test system: Fibrinogen (Alexa647-labelled); assay: fibrinogen binders on compound microarrays, profiling panel, artefact control for SMM control-protein annotation, biochemical, small-molecule microarray, 635/667 nm fluorescence (AID 1131); details: fibrinogen-A647 binding fluorescence, higher = more signal;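 further: z-score merges 667 nm fluorescence with per-spot signal-to-noise over triplicate slides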
[5] = molecular target: Follistatin (Homo sapiens) (UniProt P19883); assay: follistatin binders on small-molecule microarrays, primary screen, biochemical, small-molecule microarray, 635/667 nm fluorescence (AID 1132); details: FST binding, 635 nm fluorescence, higher = more signal
[6] = molecular target: Fibroblast growth factor 2 (Homo sapiens) (UniProt P09038); assay: FGF2 binders on small-molecule microarrays, primary screen, biochemical, small-molecule microarray, 635/667 nm fluorescence (AID 1133); details: small-molecule microarray binding, FGF2, fluorescence 635/667; higher = more signal
[7] = mitochondrial membrane potential change in A549 cells, profiling panel, cell-based, JC-1 fluorescence, basal, 24 h, 100 nL (AID 1138); details: higher = more signal;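 further: A549 lung adenocarcinoma cells under basal conditions with no added stimulus; test concentration not given here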
Lefty1 = Lefty1 binders on small-molecule microarrays, primary screen, biochemical, small-molecule microarray, 635/667 nm fluorescence (AID 1139); details: small-molecule microarray binding, fluorescence 635/667; higher = more signal
[8] = test system: wheat germ agglutinin (Triticum aestivum), Alexa647-labelled; assay: wheat germ agglutinin binders on compound microarrays, profiling panel, artefact control for SMM control-protein annotation, biochemical, small-molecule microarray, 635/667 nm fluorescence (AID 1140); details: WGA-A647 binding, 635 nm fluorescence, higher = more signal;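 further: score merges 667 nm feature emission with signal to noise over triplicate slides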
[9] = molecular target: Luciferin 4-monooxygenase (Photinus pyralis) (UniProt P08659); assay: firefly luciferase enzyme inhibitors, primary screen, biochemical, luminescence, purified enzyme, 2006 set (AID 1141); details: SteadyGlo luminescence, 30 min, higher = more signal, called active from +8 up or from −8 down;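 further: cell-free assay with purified firefly luciferase at 100 ng per well in PBS; test concentration not given here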
[10] = test system: Wnt5a (protein binding on small-molecule microarray); assay: Wnt5a binders on small-molecule microarray, primary screen, biophysical, 635/667 nm fluorescence (AID 1142); details: 635 nm fluorescence, higher = more signal;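 further: fluorescence read at 667 nm with signal to noise per printed feature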
[11] = cell viability in Huh7 cells, primary screen, cytotoxicity control for HCV replication inhibitor project, CellTiter-Glo luminescence, basal, 48 h (AID 1143); details: Huh7 HCV replicon, higher = more signal, called active from +8 up or from −8 down;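 further: Huh7 hepatoma cells carrying a hepatitis C replication reporter with no stimulus; test concentration not given here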
[12] = P. aeruginosa biofilm formation inhibitors, primary screen, PAO1 strain, BacTiter-Glo luminescence, LB-PBS (AID 1144); details: 12 h, higher = more signal
[13] = CREB reporter modulators without forskolin, primary screen, cell-based, PC12, CRE-LacZ reporter, unstimulated (AID 1145); details: no forskolin, luminescence, 4.5 h, higher = more signal, called active from +8 up or from −8 down
[14] = CREB reporter modulators under forskolin, primary screen, cell-based, PC12, CRE-LacZ reporter, forskolin-stimulated (AID 1146); details: luminescence, 4.5 h, higher = more signal, called active from +8 up or from −8 down;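 further: PC12 cells with 6xCRE LacZ reporter stimulated by forskolin 10 µM; beta-galactosidase reporter signal reflecting CREB driven transcription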
[15] = molecular target: Streptavidin (Streptomyces avidinii) (UniProt P22629); assay: streptavidin binders on small-molecule microarray, primary screen, artefact control for SMM compound annotation, biophysical, 635/667 nm fluorescence (AID 1147); details: streptavidin binding, higher = more signal;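 further: signal reflects streptavidin binding to arrayed compounds as a control protein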
[16] = small-molecule binders of probe aInhba, primary screen, biochemical, small-molecule microarray, 635/667 nm fluorescence (AID 1148); details: higher = more signal;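 further: score merges 667nm spot fluorescence with signal-to-noise for antibody binding to printed compounds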
Torsin-1A (Homo sapiens) [17] = molecular target: Torsin-1A (Homo sapiens) (UniProt O14656); assay: torsin A binders from cell lysate, primary screen, small-molecule microarray, wild-type, 635/667 nm (AID 1149); details: COS7 hTOR1A-WT lysate, 635 nm fluorescence, higher = more signal
Torsin-1A (Homo sapiens) [18] = molecular target: Torsin-1A (Homo sapiens) (UniProt O14656); assay: small-molecule binders of mutant TOR1A in lysate, primary screen, cell lysate, small-molecule microarray, COS7 lysate, 635/667 nm fluorescence (AID 1150); details: COS7 hTOR1A mutant lysate, 635 nm fluorescence, higher = more signal;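 further: score pools 667 nm emission and signal to noise measuring lysate protein binding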
[19] = test system: Sonic hedgehog protein (Shh); assay: small-molecule binders of Shh protein, primary screen, biochemical, small-molecule microarray, 635/667 nm fluorescence (AID 1151); details: small-molecule microarray binding, 635 nm fluorescence; higher = more signal;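 further: Shh protein binding to compounds spotted on small-molecule microarray slides; score combines spot fluorescence intensity with signal-to-noise across triplicate slides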

Chain of Luciferin 4-monooxygenase (Photinus pyralis) (P08659 whole entry, looked up): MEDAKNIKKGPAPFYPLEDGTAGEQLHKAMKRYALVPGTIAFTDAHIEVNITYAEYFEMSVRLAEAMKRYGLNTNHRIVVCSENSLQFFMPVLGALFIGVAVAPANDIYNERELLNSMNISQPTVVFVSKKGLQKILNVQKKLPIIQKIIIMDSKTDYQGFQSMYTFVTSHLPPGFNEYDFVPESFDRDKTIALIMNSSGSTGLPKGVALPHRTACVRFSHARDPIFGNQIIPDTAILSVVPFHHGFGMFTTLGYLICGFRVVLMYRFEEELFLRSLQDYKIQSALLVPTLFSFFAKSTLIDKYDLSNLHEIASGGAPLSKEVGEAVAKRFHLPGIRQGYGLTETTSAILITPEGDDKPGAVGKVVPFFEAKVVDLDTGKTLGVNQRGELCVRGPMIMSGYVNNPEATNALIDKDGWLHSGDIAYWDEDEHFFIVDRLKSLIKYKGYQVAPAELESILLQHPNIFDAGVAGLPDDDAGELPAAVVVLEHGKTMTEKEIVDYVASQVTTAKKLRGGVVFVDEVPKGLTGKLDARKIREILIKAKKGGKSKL
Chain of Fibroblast growth factor 2 (Homo sapiens) (P09038 whole entry, looked up): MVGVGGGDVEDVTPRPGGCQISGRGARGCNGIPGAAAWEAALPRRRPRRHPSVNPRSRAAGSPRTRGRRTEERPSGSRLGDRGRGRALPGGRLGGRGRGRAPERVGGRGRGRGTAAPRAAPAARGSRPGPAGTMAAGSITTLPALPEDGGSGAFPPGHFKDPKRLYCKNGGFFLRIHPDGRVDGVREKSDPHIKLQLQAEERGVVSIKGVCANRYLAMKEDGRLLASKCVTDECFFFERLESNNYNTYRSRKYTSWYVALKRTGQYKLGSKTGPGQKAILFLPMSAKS
Chain of Streptavidin (Streptomyces avidinii) (P22629 whole entry, looked up): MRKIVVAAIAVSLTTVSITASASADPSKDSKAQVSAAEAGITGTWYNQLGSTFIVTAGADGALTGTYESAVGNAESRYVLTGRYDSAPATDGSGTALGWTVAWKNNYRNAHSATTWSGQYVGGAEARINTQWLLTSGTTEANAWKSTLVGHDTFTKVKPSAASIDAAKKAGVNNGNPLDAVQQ
Chain of Follistatin (Homo sapiens) (P19883 whole entry, looked up): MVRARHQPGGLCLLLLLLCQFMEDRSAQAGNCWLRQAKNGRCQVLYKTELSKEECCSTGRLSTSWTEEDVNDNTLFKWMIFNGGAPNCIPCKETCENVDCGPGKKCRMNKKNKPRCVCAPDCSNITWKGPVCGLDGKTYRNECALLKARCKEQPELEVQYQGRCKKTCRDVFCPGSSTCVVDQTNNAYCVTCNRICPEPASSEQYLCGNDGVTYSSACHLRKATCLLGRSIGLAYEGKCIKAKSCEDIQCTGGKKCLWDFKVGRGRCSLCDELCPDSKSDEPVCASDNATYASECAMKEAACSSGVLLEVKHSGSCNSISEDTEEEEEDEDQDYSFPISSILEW
Chain of Focal adhesion kinase 1 (Homo sapiens) (Q05397 whole entry, looked up): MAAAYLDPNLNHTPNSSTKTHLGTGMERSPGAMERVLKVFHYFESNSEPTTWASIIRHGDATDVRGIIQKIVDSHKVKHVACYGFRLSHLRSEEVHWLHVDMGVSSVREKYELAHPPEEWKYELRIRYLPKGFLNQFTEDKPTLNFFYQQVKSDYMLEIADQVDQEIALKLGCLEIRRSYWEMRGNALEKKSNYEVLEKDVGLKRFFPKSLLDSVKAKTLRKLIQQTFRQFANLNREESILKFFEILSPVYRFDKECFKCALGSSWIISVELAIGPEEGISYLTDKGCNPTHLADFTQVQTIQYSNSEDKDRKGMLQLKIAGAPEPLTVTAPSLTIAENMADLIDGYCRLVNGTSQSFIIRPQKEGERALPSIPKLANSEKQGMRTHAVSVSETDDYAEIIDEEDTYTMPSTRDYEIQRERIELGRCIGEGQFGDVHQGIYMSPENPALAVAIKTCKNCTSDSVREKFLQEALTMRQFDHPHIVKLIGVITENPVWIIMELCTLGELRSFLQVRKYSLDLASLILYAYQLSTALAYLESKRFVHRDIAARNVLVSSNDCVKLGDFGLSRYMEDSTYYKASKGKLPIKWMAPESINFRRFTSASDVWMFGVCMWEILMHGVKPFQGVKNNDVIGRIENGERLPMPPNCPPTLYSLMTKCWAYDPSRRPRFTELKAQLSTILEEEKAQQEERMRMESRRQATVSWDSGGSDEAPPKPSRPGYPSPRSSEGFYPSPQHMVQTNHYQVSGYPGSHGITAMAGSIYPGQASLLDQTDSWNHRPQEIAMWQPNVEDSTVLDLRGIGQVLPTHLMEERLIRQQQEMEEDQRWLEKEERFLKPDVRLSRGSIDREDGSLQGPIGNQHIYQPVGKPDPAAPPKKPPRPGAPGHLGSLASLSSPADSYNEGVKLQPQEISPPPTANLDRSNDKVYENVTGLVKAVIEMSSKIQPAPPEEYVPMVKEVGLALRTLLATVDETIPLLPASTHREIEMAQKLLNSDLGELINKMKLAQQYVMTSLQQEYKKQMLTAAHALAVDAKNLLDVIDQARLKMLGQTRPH
Chain of Torsin-1A (Homo sapiens) (O14656 whole entry, looked up): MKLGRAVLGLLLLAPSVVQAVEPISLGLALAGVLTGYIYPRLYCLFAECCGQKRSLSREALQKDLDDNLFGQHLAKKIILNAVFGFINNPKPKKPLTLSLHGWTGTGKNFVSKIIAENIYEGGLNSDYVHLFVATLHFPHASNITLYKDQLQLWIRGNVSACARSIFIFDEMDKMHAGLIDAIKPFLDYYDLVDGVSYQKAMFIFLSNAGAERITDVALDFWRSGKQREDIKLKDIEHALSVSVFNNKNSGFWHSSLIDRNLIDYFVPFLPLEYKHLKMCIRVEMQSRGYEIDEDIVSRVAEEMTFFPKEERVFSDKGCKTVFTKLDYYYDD

| SMILES | composite z-score [1] | composite z-score [2] | composite z-score [3] | composite z-score [4] | composite z-score [5] | composite z-score [6] | z-score [7] | composite z-score (Lefty1) | composite z-score [8] | z-score [9] | composite z-score [10] | z-score [11] | z-score [12] | z-score [13] | z-score [14] | composite z-score [15] | composite z-score [16] | composite z-score (Torsin-1A (Homo sapiens) [17]) | composite z-score (Torsin-1A (Homo sapiens) [18]) | composite z-score [19] |
| --- | --- | --- | --- | --- | --- | --- | --- | --- | --- | --- | --- | --- | --- | --- | --- | --- | --- | --- | --- | --- |
| [N-]=[N+]=NCc1ccccc1C[C@@]1(C(=O)N2CCOCC2)N=C(c2ccc(OCCCO)cc2)O[C@@H]1c1ccccc1 | 3.12 | 1.18 | 0.406 | 0.884 | 0.734 | 0.399 | -0.667 | -0.379 | 0.529 | -0.469 (inactive) | 0.464 | -5.68 (inactive) | -0.244 (inactive) | 0.922 (inactive) | -0.951 (inactive) | 1.35 | 0.0589 | 1.19 | 1.31 | -0.796 |
| C[C@@H]1NC(=O)[C@@]23C(=O)N[C@@H](Cc4ccccc4)C2[C@H](C)[C@@]2(C)O[C@H]2C3/C=C/C/C=C\CNC(=O)[C@@H]2CCCN2C1=O (stereo not given in full) | 0.104 | -0.715 | -0.178 | -1.12 | 0.148 | -0.197 | 0.0238 | 0.0216 | -0.628 | 0.0545 (inactive) | -0.0872 | -0.0642 (inactive) | -0.426 (inactive) | -0.687 (inactive) | -0.226 (inactive) | -0.591 | -0.159 | 0.271 | -0.127 | 0.44 |
| C=C(COC)C(=O)CC[C@@H](OC(=O)c1cccnc1)c1ccc(OCCO)cc1 | 0.282 | 0.659 | -0.157 | 0.108 | 1.4 | 1.78 | 0.822 | 1.21 | 0.237 | -3.79 (inactive) | 1.71 | -7.08 (inactive) | 0.403 (inactive) | 5.67 (inactive) | 0.0067 (inactive) | -0.23 | 0.0471 | 0.889 | 0.321 | 1.54 |
| C[C@@H]1ON(c2ccc(C(=O)OC(C)(C)C)cc2)[C@H](c2ccc(O)cc2)[C@H]1C(=O)N1C(=O)OC[C@H]1Cc1ccccc1 | 0.249 | 1.03 | 0.437 | 0.584 | 0.472 | 0.382 | -1.49 | 1.29 | 0.828 | -0.416 (inactive) | 0.218 | -2.96 (inactive) | 0.133 (inactive) | 1.22 (inactive) | 0.419 (inactive) | 0.922 | -0.0552 | 0.438 | 0.616 | 0.596 |
| C=CCC(OC(C)=O)[C@@H]1[C@@H](N(Cc2cccc3ccccc23)C(=O)c2cccc3ccccc23)c2cc(OCCCO)ccc2N1C(=O)c1ccc(-c2ccccc2)cc1 (stereo not given in full) | -0.123 | -0.14 | 0.0614 | 0.643 | 0.693 | 0.497 | -0.338 | 0.0548 | 0.0915 | 0.337 (inactive) | -0.0964 | -1.56 (inactive) | 1.21 (inactive) | -0.113 (inactive) | 1.24 (inactive) | 0.116 | 0.0543 | -0.104 | 0.292 | 0.556 |
| Cc1ccc(S[C@]2(C(=O)O)CC(=O)N(Cc3cc(C(F)(F)F)cc(C(F)(F)F)c3)[C@@H]2c2ccc(CO)cc2)cc1 | -1.45 | -0.889 | -0.194 | -0.84 | -1.22 | -0.897 | -0.389 | -1.66 | -1.31 | -0.0278 (inactive) | -0.256 | 0.0756 (inactive) | -0.00769 (inactive) | 0.621 (inactive) | 0.573 (inactive) | -0.882 | -0.128 | -0.272 | -0.62 | -1.26 |
| COCCCNC(=O)[C@@]1(Sc2ccc(C)cc2)CC(=O)N(C2CCCCC2)[C@@H]1c1ccc(CO)cc1 | 0.624 | -0.454 | 0.647 | -1.08 | -0.441 | -0.511 | -0.227 | -1.63 | -0.361 | 0.545 (inactive) | 0.0421 | -0.0515 (inactive) | -0.319 (inactive) | 0.118 (inactive) | 1.7 (inactive) | -0.749 | -0.154 | -1.51 | -0.424 | -0.911 |
| COCCCNC(=O)[C@@]1(Cc2ccccc2N=[N+]=[N-])N=C(c2ccc(OCCCO)cc2)O[C@H]1c1ccccc1 | 2.18 | 1.21 | 0.854 | 0.776 | 1.46 | 1.03 | 0.624 | 0.256 | 0.759 | -0.97 (inactive) | 1.51 | -4.36 (inactive) | -1.31 (inactive) | 0.558 (inactive) | -0.472 (inactive) | -0.459 | 0.0589 | 3.67 | 3.61 | 0.55 |
| COCCCNC(=O)[C@]1(CCS(=O)(=O)c2ccccc2)N=C(c2ccc(OCCCO)cc2)O[C@@H]1c1ccccc1N=[N+]=[N-] | 2.09 | 1.22 | -0.0436 | 0.996 | 0.794 | -0.138 | 0.789 | -0.279 | 1.13 | -10.1 (active) | 1.02 | -2.78 (inactive) | 2.09 (inactive) | 0.297 (inactive) | -1.27 (inactive) | 1.31 | -0.0907 | 0.602 | 0.441 | -0.498 |
| COCCOC(=O)N1C(=O)[C@@]2(c3cc(C#Cc4ccc(OC)cc4)ccc31)[C@H](C(=O)Nc1nc3ccccc3s1)[C@H]1C(=O)O[C@H](c3ccccc3)[C@H](c3ccccc3)N1[C@@H]2c1ccc(OCCO)cc1 | 1.14 | 1.12 | 0.168 | 0.809 | 1.17 | 1.28 | -2.19 | 0.87 | 0.494 | -3.71 (inactive) | 0.755 | -1.12 (inactive) | 0.133 (inactive) | 0.757 (inactive) | 0.442 (inactive) | 1.12 | 0.246 | -0.129 | 0.337 | 1.84 |
